Bioassay records from PubChem BioAssay.
The list is not random: actives were taken first. Their share in the collection is about 2.3%.
Tau fibril ThT – qHTS for Inhibitors of Tau Fibril Formation, Thioflavin T Binding; Microtubule-associated protein tau (Homo sapiens), P10636; recombinant tau K18 P301L, heparin-induced fibrillization, ThT fluorescence; Potency, µM (series often up to 57.4 µM), hits mostly inhibitors; actives 2.1% (n = 270,000); further: nearly all actives have a fitted effect of over 55% in size
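Heparin-induced (20 uM) aggregation of recombinant human K18 P301L tau, 15 uM unlabeled with 0.24 uM labeled, pH 7 acetate buffer, 6 hr at 37 C with compound. Fibrils quantified by 30 uM ThT fluorescence after 1 hr ambient incubation.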
FBPA coupling cs – qHTS Assay for Inhibitors of Fructose-1,6-bisphosphate Aldolase from Giardia Lamblia: Coupling assay counterscreen. coupling enzyme system counterscreen, AmpLite Red fluorescence. activity change, negative = inhibition, % at 58.2 µM, hits read low. actives 0.67% (n = 290,000). AID 2472, 2010; in the data active means activity change below about -30%
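Coupling enzymes only (glyceraldehyde-3-phosphate) + compound, at 57.5 uM final, 10 min RT; add substrate/coupling/AmpLite Red mix, 20 min RT; fluorescence ex 525/em 598 nm. Actives flag coupling-system interference.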
Tau fluor counter – Counterscreen qHTS for Inhibitors of Tau Fibril Formation, Fluorescence Polarization. AID 1463, 2008. Potency, µM (top dose mostly 57.7 µM). actives 0.93% (n = 280,000). tau K18 P301L (four-repeat tau fragment) Alexa594 fluorescence, heparin fibrillization; further: nearly all actives have a fitted effect of over 55% in size
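Human K18 P301L tau (15 uM unlabeled plus 0.24 uM Alexa 594-labeled, final) in 100 mM sodium acetate pH 7 was mixed with compound and 20 uM heparin and incubated 6 hr at 37 C.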
Tau FP inhib – qHTS for Inhibitors of Tau Fibril Formation, Fluorescence Polarization | K18 P301L tau heparin fibrillization, Alexa594 FP, 6 h | AID 1468, 2008 | actives 0.39% (n = 280,000) | Microtubule-associated protein tau (Homo sapiens), P10636 | Potency, µM (titrated, usually from 57.7 µM), most hits filed as inhibitors; further: nearly all actives have a fitted effect of over 55% in size
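Quantitative HTS format: compounds meet 15 uM recombinant K18 P301L tau and Alexa 594-tau tracer in 100 mM sodium acetate pH 7; 20 uM heparin triggers fibrillization at 37 C over 6 hr; FP gives the signal.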
USP1-UAF1 inh – Inhibitors of USP1/UAF1: Primary Screen; Ubiquitin carboxyl-terminal hydrolase 1 (Homo sapiens), O94782; recombinant USP1/UAF1, Ub-Rhodamine cleavage fluorescence; Potency, µM (highest dose often 57.1 µM), most hits filed as inhibitors; actives 0.23% (n = 390,000); further: nearly all actives have a fitted effect of over 60% in size
Target sequence (O94782 whole entry, looked up): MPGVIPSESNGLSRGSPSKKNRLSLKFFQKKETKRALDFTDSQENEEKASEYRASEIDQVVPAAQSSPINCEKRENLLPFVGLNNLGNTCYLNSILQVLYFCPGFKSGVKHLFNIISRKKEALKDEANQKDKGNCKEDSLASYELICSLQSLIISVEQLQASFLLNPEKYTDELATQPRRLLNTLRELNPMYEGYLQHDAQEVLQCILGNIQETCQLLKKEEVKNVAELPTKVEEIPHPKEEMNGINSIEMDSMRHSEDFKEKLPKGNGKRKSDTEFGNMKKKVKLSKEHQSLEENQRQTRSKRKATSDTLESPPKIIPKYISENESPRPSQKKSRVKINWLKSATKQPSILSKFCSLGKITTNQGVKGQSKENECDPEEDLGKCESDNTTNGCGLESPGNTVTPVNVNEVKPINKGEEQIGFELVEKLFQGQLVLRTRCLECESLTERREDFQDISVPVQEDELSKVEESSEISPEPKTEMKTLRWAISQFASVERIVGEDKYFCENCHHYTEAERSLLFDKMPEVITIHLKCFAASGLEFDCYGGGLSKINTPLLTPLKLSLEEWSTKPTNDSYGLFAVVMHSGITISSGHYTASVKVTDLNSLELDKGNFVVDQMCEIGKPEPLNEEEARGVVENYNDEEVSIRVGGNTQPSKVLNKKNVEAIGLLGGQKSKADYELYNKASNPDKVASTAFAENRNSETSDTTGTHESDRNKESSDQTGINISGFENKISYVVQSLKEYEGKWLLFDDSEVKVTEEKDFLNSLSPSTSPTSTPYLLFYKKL
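USP1/UAF1 complex (1 nM) preincubated 15 min at room temperature with compound, then Ub-Rho substrate (150 nM final) added. Kinetic fluorescence at 480/540 nm over 6 reads at 60 s intervals; 50 mM HEPES pH 7.8, 0.5 mM EDTA, 0.1 mg/ml BSA, 1 mM TCEP, 0.01% Tween-20.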
Of the large screens only hits and unclear results are named; the others gave an inactive call; [ ] = dose if it differs, or a comment. Unless noted, the call rests on the fitted dose curve; in most records, active means well fitted curve in the direction sought with a large enough effect; inconclusive means small, poorly fitted or top-dose-only effect, or another doubt; inactive means no such curve, though single readings can be large; an effect the other way counts as inactive or inconclusive.

O=C(Nc1ccc(OC(F)(F)F)cc1)c1nc2ccccc2nc1N1CCCCC1	USP1-UAF1 inh inconclusive (no result: FBPA coupling cs)
CCOC(=O)c1cccc(NC(=O)CCc2c(C)nn(-c3ccc(N4CCCC4)nn3)c2C)c1	Tau fibril ThT inconclusive (no result: FBPA coupling cs)
Fc1cccc(F)c1/C=C/c1ccc2ccccc2n1	Tau fibril ThT inconclusive
CC(NC(=O)c1ccc2ccccc2n1)c1ccc(Br)cc1 (stereo not drawn)	none (no result: Tau fibril ThT, Tau fluor counter, Tau FP inhib)
Cc1cc(Cl)ccc1OCC(=O)OCC(=O)Nc1ccc(F)c([N+](=O)[O-])c1	Tau fibril ThT inconclusive, Tau fluor counter 11.2µM[quencher], Tau FP inhib inconclusive
CC(C(=O)O)N1C(=O)/C(=C/c2cccn2C)SC1=S (stereo not drawn)	Tau fibril ThT 17.8µM
COc1ccc(NC(=O)C(NS(=O)(=O)c2cccc3nsnc23)c2ccccc2)cc1 (stereo not drawn)	none (no result: FBPA coupling cs)
CCCCN(C)C(=O)c1ccc2c(=O)n3nc(Nc4cc(C)ccc4C)sc3nc2c1	none (no result: FBPA coupling cs)
COC(=O)C1=C(C(=O)OC)[C@]2([C@H]3CC=CCN[C@@H](Cc4ccccc4)C(=O)N3Cc3ccccc3)C=C[C@H]1O2	none (no result: Tau fibril ThT, FBPA coupling cs, Tau fluor counter, Tau FP inhib)
O=[N+]([O-])c1nn(-c2ccc3c(c2)OCCO3)n(O)c1=Nc1ccc(Cl)cc1	Tau fibril ThT 14µM, Tau fluor counter inconclusive, Tau FP inhib inconclusive
COc1ccc(C(=O)Nc2ccccc2C(=O)OCc2cc(=O)n3c4c(sc3n2)CCCC4)cc1	none (no result: FBPA coupling cs)
CC(=S)/C=C1\Sc2ccccc2N1C	Tau fibril ThT 14µM, USP1-UAF1 inh inconclusive
Cc1ccc2[nH]c(=O)c(C(c3nnnn3CC3CCCO3)N3CCc4ccccc4C3)cc2c1 (stereo not drawn)	Tau fibril ThT 32µM, Tau FP inhib inconclusive
Nc1ncnc2c1nc(Br)n2[C@@H]1O[C@H]2COP(=O)(O)O[C@@H]2[C@@H]1O	none (no result: USP1-UAF1 inh)
Cc1ccsc1/C=N/Nc1nc2ccccc2[nH]1	Tau fibril ThT inconclusive, Tau fluor counter inconclusive
COc1ccc(NC(=O)CN2C(=O)CCc3cc(S(=O)(=O)N4CCOCC4)ccc32)c(OC)c1	none (no result: FBPA coupling cs)
COc1cc([N+](=O)[O-])ccc1-c1ccc(/C=N\n2cnnc2)o1	none (no result: Tau fibril ThT, Tau fluor counter, Tau FP inhib)
COC(=O)CCCC1=CC2=CC(=O)C(C)(OC(=O)c3cccs3)C(=O)C2=CN1c1ccc(OC)cc1 (stereo not drawn)	Tau fibril ThT 10µM, Tau FP inhib inconclusive
CC[C@H](C)[C@H](NC(=O)[C@H](CCC(=O)O)NC(=O)[C@@H](N)CO)C(=O)N[C@@H](CCC(N)=O)C(=O)N[C@@H](CC(C)C)C(=O)N[C@@H](CCSC)C(=O)N[C@@H](Cc1cnc[nH]1)C(=O)N[C@@H](CC(N)=O)C(=O)N[C@@H](CC(C)C)C(=O)NCC(=O)N[C@@H](CCCCN)C(=O)N[C@@H](Cc1cnc[nH]1)C(=O)N[C@@H](CC(C)C)C(=O)N[C@@H](C)C(=O)N[C@@H](CO)C(=O)N[C@H](C(=O)N[C@@H](CCC(=O)O)C(=O)N[C@@H](CCCNC(=N)N)C(=O)N[C@@H](CCSC)C(=O)N[C@@H](CCC(N)=O)C(=O)N[C@@H](Cc1c[nH]c2ccccc12)C(=O)N[C@@H](CC(C)C)C(=O)N[C@@H](CCCNC(=N)N)C(=O)N[C@@H](CCCCN)C(=O)N[C@@H](CCCCN)C(=O)N[C@@H](CC(C)C)C(=O)N[C@@H](CCC(N)=O)C(=O)N[C@@H](CC(=O)O)C(=O)N[C@H](C(=O)N[C@@H](Cc1cnc[nH]1)C(=O)N[C@@H](CC(N)=O)C(=O)N[C@@H](Cc1ccccc1)C(=O)O)C(C)C)C(C)C	none (no result: Tau fibril ThT, Tau fluor counter, Tau FP inhib, USP1-UAF1 inh)
CCOC(=O)C[n+]1c(C)sc2ccc(OC)cc21	Tau fibril ThT 28.2µM, Tau FP inhib inconclusive
CC1=NN(c2nc(-c3ccc(C)cc3)cs2)C(=O)C1N=Nc1ccccc1O (stereo not drawn)	Tau fibril ThT 2µM, Tau fluor counter inconclusive
N#C/C(=C\Nc1ccc2cn[nH]c2c1)c1nc(-c2ccc(Cl)cc2)cs1	Tau fibril ThT inconclusive, FBPA coupling cs -35.2, Tau fluor counter inconclusive
CCCCCCNC(=O)Nc1ccc(S(=O)(=O)Nc2ccc(CCNC[C@H](O)COc3ccc(O)cc3)cc2)cc1	Tau fibril ThT inconclusive, Tau fluor counter 13µM[quencher], Tau FP inhib inconclusive (no result: USP1-UAF1 inh)
CC(C)(C)c1ccc(C(=O)Nc2cccc([N+](=O)[O-])c2)cc1	Tau fibril ThT inconclusive, Tau fluor counter 7.94µM[quencher], Tau FP inhib inconclusive
CCN(CC)c1ccc(/C=N/NC(=O)Nc2ccccc2)cc1	Tau fibril ThT 14µM, Tau fluor counter 14µM[quencher], USP1-UAF1 inh inconclusive
O=C(Cn1c(=O)oc2cc(S(=O)(=O)N3CCCCCC3)ccc21)NCc1ccccc1Cl	none (no result: FBPA coupling cs)
NC(=S)N/N=C/c1ccc(-c2cc(Cl)cc(Cl)c2)o1	Tau fibril ThT inconclusive
O=[N+]([O-])c1ccc(Oc2cccc3cccnc23)c(Cl)c1	FBPA coupling cs -37.2 (no result: Tau fibril ThT, Tau fluor counter, Tau FP inhib)
Oc1ccc(-c2csc(-c3cccnc3)n2)c(O)c1	Tau fibril ThT inconclusive
Cc1ccc(NC(=O)CSc2nsc(SCC(=O)Nc3ccc(C)cc3C)c2C#N)c(C)c1	none
COc1cc(=O)n(C)c2cc(N(C)C)ccc12	FBPA coupling cs -31.2
O=C(CN1C(=O)C2(SCC(=O)N2c2cccc(Cl)c2)c2ccccc21)NC1CCCCC1 (stereo not drawn)	USP1-UAF1 inh inconclusive (no result: FBPA coupling cs)
C/C(=N\NC(=O)c1cc(-c2cccc([N+](=O)[O-])c2)n[nH]1)c1ccccc1O	Tau fibril ThT 2µM, Tau fluor counter inconclusive
CCCCN(CC)C(=O)CSc1c2c(nc3ccc(Cl)cc13)CCCC2	Tau fibril ThT inconclusive (no result: FBPA coupling cs)
CC(C)c1ccc2occ(CC(=O)Nc3cccc(C(F)(F)F)c3)c2c1	Tau fluor counter inconclusive, Tau FP inhib 18µM, USP1-UAF1 inh inconclusive (no result: FBPA coupling cs)
COc1ccc(C(=O)/C=C2\Sc3ccccc3N2C)cc1	Tau fibril ThT inconclusive
Cc1cc(Nc2cccc(Cl)c2)nc2ccc(NC(=O)Cc3ccc(Cl)cc3)cc12	Tau fibril ThT inconclusive, Tau fluor counter 3.55µM[quencher], Tau FP inhib inconclusive (no result: FBPA coupling cs)
Cc1c(CCO)c(=O)n(-c2ccccc2)n1S(=O)(=O)c1c(Cl)cc(Cl)cc1Cl	Tau fibril ThT inconclusive, FBPA coupling cs -39
Cc1cccc(NC(=O)c2oc3ccccc3c2NC(=O)Cc2coc3ccc(C(C)C)cc23)c1	Tau FP inhib inconclusive (no result: FBPA coupling cs)
O=c1c(CCc2ccccc2)nc2cnc(Oc3ccccc3)nc2n1C[C@H]1CCCO1	none (no result: Tau fibril ThT, Tau fluor counter, Tau FP inhib, USP1-UAF1 inh)
CCN=c1scc(-c2ccco2)n1/N=C/c1ccc(OC)c(O)c1	Tau fibril ThT 10µM, Tau fluor counter 16µM[quencher], Tau FP inhib inconclusive
O=C1C2C3C=CC(C3)C2C(=O)N1/N=C/c1ccc(-c2ccccc2[N+](=O)[O-])o1 (stereo not drawn)	Tau fibril ThT inconclusive
CC1=NN(c2cccc(C(=O)O)c2)C(=O)/C1=C\C=C/c1ccccc1	Tau fibril ThT 7.1µM, Tau fluor counter inconclusive, Tau FP inhib inconclusive, USP1-UAF1 inh inconclusive
CN(C)CCCn1c(SCC(=O)Nc2nc(-c3cccc(Br)c3)cs2)nc2ccccc2c1=O	Tau fibril ThT inconclusive
C=CCOC(=O)C1=C(C)NC2(O)c3ccccc3C(=O)C12O (stereo not drawn)	Tau fibril ThT 13µM, Tau FP inhib inconclusive
COC(=O)C1=CO[C@@H](C)[C@@H]2CN3CCc4c([nH]c5ccccc45)[C@@H]3C[C@H]12	FBPA coupling cs -31 (no result: Tau fibril ThT, Tau fluor counter, Tau FP inhib, USP1-UAF1 inh)
NCCSSCCN	Tau fibril ThT 14µM, Tau FP inhib inconclusive
COc1cc(/C=C(/C(=O)c2cccs2)c2nc3ccccc3[nH]2)cc(OC)c1O	Tau fibril ThT 14µM, Tau fluor counter inconclusive, USP1-UAF1 inh inconclusive
